# FLuc counter: qHTS profiling assay for firefly luciferase inhibitor/activator using purifed enzyme and Km concentrations of substrates (counterscreen for miR-21 project) | Luciferin 4-monooxygenase (Photinus pyralis), P08659 | purified FLuc, Km substrates, luminescence inhibition | Potency, µM (doses to about 57.5 µM), without a hit: at the top dose activity change, negative = inhibition, hits mostly inhibitors | 360,000 compounds, 6.9% hits | AID 588342, 2011;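 further: plate controls were vehicle for no effect and reference inhibitor for full effect; nearly all actives have a fitted effect of over 55% in size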
# Target sequence (P08659 whole entry, looked up): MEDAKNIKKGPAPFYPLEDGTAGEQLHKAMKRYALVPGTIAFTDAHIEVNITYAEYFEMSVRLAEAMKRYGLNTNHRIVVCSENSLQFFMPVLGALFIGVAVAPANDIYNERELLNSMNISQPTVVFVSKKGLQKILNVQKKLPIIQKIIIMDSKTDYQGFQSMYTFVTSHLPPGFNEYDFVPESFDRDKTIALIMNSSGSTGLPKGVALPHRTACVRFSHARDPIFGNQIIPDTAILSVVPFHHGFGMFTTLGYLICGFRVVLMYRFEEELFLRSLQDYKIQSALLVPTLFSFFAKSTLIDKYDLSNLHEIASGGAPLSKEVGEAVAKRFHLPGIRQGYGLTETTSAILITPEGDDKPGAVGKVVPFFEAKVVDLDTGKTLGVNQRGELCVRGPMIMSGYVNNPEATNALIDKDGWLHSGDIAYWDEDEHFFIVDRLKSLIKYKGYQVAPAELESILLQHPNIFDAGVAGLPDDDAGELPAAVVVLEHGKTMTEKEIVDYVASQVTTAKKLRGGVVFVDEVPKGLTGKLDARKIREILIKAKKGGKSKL
#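 Biochemical qHTS of compounds, final roughly 60 µM downward over six points, against 10 nM purified firefly luciferase using Km concentrations of substrates (10 uM D-luciferin, 10 uM ATP) in Tris acetate pH 7.5 buffer; luminescence output.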
# Rab9 prom act: qHTS Assay for Rab9 Promoter Activators | 320,000 compounds, 2.8% hits | Huh7 Rab9 promoter-luciferase reporter, luminescence, 24 h | Potency, µM (titrated, usually from 9.22 µM), without a hit: at the highest dose activation, negative = inhibition, hits mostly activators; further: % of control where 0% means no effect; nearly all actives have a fitted effect of over 60% in size
#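 Huh7 reporter line, Rab9 promoter upstream of luciferase. Compound exposure 24 h at 37 °C in reduced-serum medium with 10% FBS. Read-out: luminescence.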
# KinaseGlo FLuc: Counterscreen for Luciferase (Kinase-Glo TM) Inhibition | AID 1379, 2008 | Potency, µM (highest dose often 38.3 µM), for inactives: top-dose activity change, negative = inhibition, usual class: inhibitors | 200,000 compounds, 0.28% hits | Kinase-Glo luciferase, ATP luminescence, 8 min | Luciferin 4-monooxygenase (Photuris pensylvanica), Q27757; further: on the % scale 0 is the no-effect control and ±100 the full control effect; nearly all actives have a fitted effect of over 60% in size
#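 Kinase-Glo luciferase light output from ATP and luciferin was measured with 10 uM ATP, within the enzyme's linear range. Buffer: 50 mM imidazole pH 7.2, 50 mM KCl, 7 mM MgCl2, 0.01% Tween 20, 0.05% BSA; luminescence read after 8 min at ambient temperature.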
# NPC1 promoter act: qHTS Assay for NPC1 Promoter Activators; 320,000 compounds, 2.4% hits; Huh7 NPC1 promoter luciferase reporter, 24 h; Potency, µM (series often up to 9.22 µM), inactives show at the top dose activation, actives largely listed as activators; AID 485313, 2010; further: % of control where 0% means no effect; nearly all actives have a fitted effect of over 60% in size
#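 Luciferase expression driven by the NPC1 promoter was measured in stably transfected Huh7 cells after a 24 h compound incubation, using a luciferase reagent and a luminescence read.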
# SMN2 splice enh: qHTS Assay for Enhancers of SMN2 Splice Variant Expression | HEK293 SMN2-luciferase splicing reporter, luminescence, 30-36 h | Potency, µM (series often up to 46.1 µM), without a hit: at the top dose activity change, positive = activation, most hits filed as activators | 210,000 compounds, 2.8% hits | AID 1458, 2008; further: % of control where 0% means no effect; nearly all actives have a fitted effect of over 55% in size
#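 qHTS luciferase splicing reporter: luminescence rises when SMN2 exon 7 is included in transfected HEK293 cells. Compound exposure lasted 30-36 h at 37C, with 4.5 mM final sodium butyrate as control, followed by a ONE-Glo read.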
# Active calls of the source: *; ? = inconclusive; . = no result given; [ ] = another dose, or the depositor's remark. Rows were chosen to be rich in hits. Some 7.3% of all compounds tested hit in one or more screens of this group. The call rests on the fitted dose curve; in most records, active means well fitted curve in the direction sought with a large enough effect; inconclusive means small, poorly fitted or top-dose-only effect, or another doubt; inactive means no such curve, though single readings can be large; an effect the other way counts as inactive or inconclusive. Potency means the concentration at half of the fitted maximal effect.
SMILES,FLuc counter,Rab9 prom act,KinaseGlo FLuc,NPC1 promoter act,SMN2 splice enh
CCOC(=O)c1cc(-c2ccccc2C)nn1Cc1cc(CC)no1,16.9µM*,26.1%,.,17.3%,.
CN(Cc1cccs1)C(=O)CCCc1c[nH]c2ccccc12,26.9µM*,3.16µM*,-1.8%,23.2%,?
NS(=O)(=O)c1ccc(CCNC(=O)NC23CC4CC(CC(C4)C2)C3)cc1,-2.9%,-5.0%,4.5%,-1.7%,2.9%
Cn1ccnc1SCc1cn2ccccc2n1,16.9µM*,3.16µM*,-11.5%,3.16µM*,?
Cn1nnc(NC(=O)c2ccc(C(C)(C)C)cc2)n1,3.38µM*,1.58µM*,-8.4%,3.16µM*,22.4µM*
Cc1oc(-c2cccc(Cl)c2)nc1CN1CCC(C(=O)NCc2ccc(F)cc2)CC1,-16.8%,.,.,.,-4.9%
CN(C)c1ccc(/C=C/c2nc3ccccc3s2)cc1,0.107µM*,?,11.2µM*,-0.5%,-78.9%
CCN(CC)S(=O)(=O)c1cccc(N=NC2=C(O)CCCC2=O)c1,-2.7%,6.9%,-3.5%,7.0%,-14.5%
CCc1ccccc1NC(=O)Cn1c(=O)n(CCc2ccccc2)c(=O)c2sc3ccccc3c21,-0.3%,.,.,.,-7.1%
O=C(Nc1ccc2c(c1)OCO2)c1cnc(Cl)c(Cl)c1,7.57µM*,3.55µM*,.,?,.
O=C(Cc1ccccc1)NCc1ccccn1,0.3%,-2.0%,-0.6%,-3.0%,.
O=C1C2C3C=CC(C3)C2C(=O)N1c1nc2ccccc2s1 (stereo unspecified),19µM*,-4.7%,-3.4%,2.3%,-15.7%
Cc1ccccc1Nc1nc(CSc2nnc(-c3ccoc3C)n2C)cs1,16.9µM*,3.2%,-7.4%,18.6%,13.6%
O=C(c1ccc2c(c1)OCCO2)N(Cc1cccnc1)c1nc2ccc(F)cc2s1,16.9µM*,.,.,.,.
C=CCOc1ccc(/C=C2\SC(=S)N(C(C(=O)O)c3ccccc3)C2=O)cc1 (stereo unspecified),21.3µM*,-3.4%,.,-0.4%,.
C/C(=N\Nc1cccc2cccnc12)c1ccc(C)cc1,2.69µM*,?,-1.2%,?,15.8µM*
CCCCOc1ccc(-c2ncc(N)cn2)cc1,6.75µM*,2.82µM*,.,1.78µM*,.
COc1ccccc1C(=O)Nc1ccc(OCC(=O)N2CC(C)OC(C)C2)cc1 (stereo unspecified),5.36µM*,-5.2%,.,-0.3%,.
CCCC(=O)Nc1ccccc1C(=O)OCc1cc(=O)n2nc(C(C)C)sc2n1,-5.6%,.,.,.,.
COc1ccc2c(c1)CCc1c-2n[nH]c1C(=O)O,10.7µM*,9.5%,0.9%,-1.2%,12.5%
Cc1ccc(NC(=O)CSc2ccc(-c3sc(-c4ccccc4)nc3C)nn2)cc1F,-6.2%,.,.,.,.
CCCCSc1nnc(-c2ccc(NC(C)=O)cc2)n1C,0.1%,-3.1%,2.0%,-3.4%,19.1%
O=C(Nc1ccc(NC(=O)c2cccnc2)cc1)c1ccccc1,3.3%,6.4%,.,14.3%,.
Cc1ccc(C(=O)Nc2ccc3c(c2)OCO3)cc1,1.35µM*,0.562µM*,-18.0%,0.631µM*,7.94µM*
O=C(CC(SCCO)c1ccc2c(c1)OCO2)c1ccco1 (stereo unspecified),4.78µM*,?,-7.6%,?,-5.4%
SMILES,FLuc counter,Rab9 prom act,KinaseGlo FLuc,NPC1 promoter act,SMN2 splice enh
O=C(/C=C/c1cn(-c2ccccc2)nc1-c1cccnc1)N1CCCCC1,15.1µM*,10.1%,-0.8%,-0.3%,3.2%
O=C(OCC(=O)N1CCCC1)c1ccc(O)cc1,-2.7%,?,.,-0.3%,.
Cc1nc(NC(=O)c2ccccc2)sc1-c1csc(Nc2cccc(Cl)c2)n1,?,1.9%,-3.2%,0.2%,-33.3%
CCCCCN1C(C(=O)c2ccccc2)=C(NC(=O)c2ccccc2Cl)c2ccccc2S1(=O)=O,0.6%,.,.,.,-85.8%
CC(C)(C)NC(=O)COc1ccc(-c2ccccc2)cc1,19µM*,23.0%,-2.1%,?,11.9%
Cc1cccc(CN2C(=O)c3ccccc3Sc3ccc(C(=O)NCc4cccs4)cc32)c1,-2.6%,.,.,.,.
Cc1ccc(Nc2ncnc3c2nc2n3CCCC2)cc1F,13.5µM*,.,.,.,.
COc1cc(/C=C2/C(=N)N3C(=NC2=O)SN=C3S(=O)(=O)C(C)C)ccc1OC(=O)c1ccco1,13.5µM*,-0.2%,.,5.3%,.
COc1ccccc1Cn1c(C(C)C)nc2ccccc21,1.8%,-7.7%,.,-2.6%,.
CC(C)c1ccc(NC(=O)Nc2csc3c2CCCC3)cc1,4.78µM*,.,.,.,-30.0%
Cc1ccc(NC(=O)C2CCN(C(=O)NC3CCCCC3)CC2)cc1Cl,12.2%,-0.2%,7.7%,-0.9%,7.9%
Cn1cnc([N+](=O)[O-])c1SCC(=O)O,.,.,-4.9%[7.66 µM],.,-6.4%[9.22 µM]
C/C(N)=C(/C#N)C(=O)CSc1nnc(-c2ccccc2Br)o1,0.849µM*,0.398µM*,-5.3%,0.447µM*,2.82µM*
COC(=O)N1CCCc2cc(S(=O)(=O)NCc3ccccc3)ccc21,-9.5%,.,.,.,-6.1%
O=C(CSc1nc2ccccc2o1)NCC1CCCO1 (stereo unspecified),-0.2%,2.4%,.,-4.6%,.
Clc1cccc(/C=N/Nc2nnc(Cl)c3ccccc23)c1,?,20.9%,-6.2%,?,12.2%
O=C(NC1CCCCC1)c1ccc(CSc2nc3cccnc3n2Cc2cccc(F)c2)cc1,-4.4%,.,.,.,.
CC(C)c1ccc(Nc2ncnc3c2nc2n3CCCC2)cc1,5.36µM*,.,.,.,.
CC(C)CCn1nnc2sc(-c3ccccc3)cc2c1=O,-12.9%,.,.,.,2.0%
CN(/N=C/c1ccncc1)C1=NCCN1,-1.9%,8.3%,.,-3.2%,.
Cc1cccc(-c2noc(-c3ccccc3C(=O)NCc3ccco3)n2)c1,9.53µM*,?,.,?,.
CCOC(=O)Cn1c(=O)oc2cc(S(=O)(=O)NCc3ccc(F)cc3)ccc21,5.5%,.,.,.,1.8%
CN1CCN(c2ccc(NC(=O)c3sc4ccccc4c3Cl)cc2)CC1,1.9µM*,1µM*,1.4%,2.51µM*,3.2%
COc1ccc(NC(=O)C2CCN(C(=O)c3sc4nc[nH]c(=O)c4c3C)CC2)c(OC)c1,-0.5%,.,.,.,.
Cc1ccccc1OCCCn1c(CO)nc2ccccc21,15.1µM*,5.5%,0.3%,1.2%,4.1%
O=C(Nc1ccc(N2CCOCC2)c(Cl)c1)c1c(F)c(F)c(F)c(F)c1F,-8.5%,-12.8%,3.8%,-15.6%,?
